From PubChem BioAssay
Activity calls are given as the source filed them. Unless noted, how the calls were made is not given here.

Legend:
[1] = HepG2 liver cancer cell viability effects, profiling panel, resazurin fluorescence, 24 h, PK04 Diversity Set (AID 1172); details: higher = more signal
[2] = basal S. cerevisiae growth modulation, no modifier, primary screen, OD600, strain BY4716, 24 h, basal condition (AID 1173); details: OD600, 24 h, higher = more signal, called active from +8 up or from −8 down
[3] = MM1S myeloma cell viability, profiling panel, resazurin fluorescence, basal, 24 h, PK04 Diversity Set (AID 1174); details: higher = more signal, called active from +8 up or from −8 down;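 further: MM1S multiple myeloma cell line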
[4] = target: Dihydroorotate dehydrogenase (quinone), mitochondrial (Plasmodium falciparum (isolate 3D7)) (UniProt Q08210); assay: PfDHODH enzyme inhibitors, primary screen, biochemical, C-terminal His tag, absorbance 600 nm (AID 1175); details: DCIP absorbance 600 nm, higher = more signal, called active from +8 up or from −8 down;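 further: recombinant parasite enzyme with a five histidine tag at its C terminus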
Sequence of Dihydroorotate dehydrogenase (quinone), mitochondrial (Plasmodium falciparum (isolate 3D7)) (Q08210 whole entry, looked up): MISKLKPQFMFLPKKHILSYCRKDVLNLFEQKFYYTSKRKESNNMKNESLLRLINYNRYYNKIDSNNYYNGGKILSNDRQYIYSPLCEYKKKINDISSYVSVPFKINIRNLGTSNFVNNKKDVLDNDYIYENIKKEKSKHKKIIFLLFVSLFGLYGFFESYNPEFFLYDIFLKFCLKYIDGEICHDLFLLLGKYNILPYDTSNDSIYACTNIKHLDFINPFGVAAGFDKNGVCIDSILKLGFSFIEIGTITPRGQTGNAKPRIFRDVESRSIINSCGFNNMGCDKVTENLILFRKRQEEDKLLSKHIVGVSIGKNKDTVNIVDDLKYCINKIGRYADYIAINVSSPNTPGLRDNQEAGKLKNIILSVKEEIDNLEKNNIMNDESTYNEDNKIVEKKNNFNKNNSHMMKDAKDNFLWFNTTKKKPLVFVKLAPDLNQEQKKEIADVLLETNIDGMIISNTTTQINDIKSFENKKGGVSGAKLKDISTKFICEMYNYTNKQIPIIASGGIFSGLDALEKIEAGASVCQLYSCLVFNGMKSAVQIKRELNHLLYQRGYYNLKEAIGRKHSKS

[5] = P. aeruginosa biofilm formation inhibitors, primary screen, strain PAO1, LB-PBS medium, absorbance 600 nm (AID 1176); details: P. aeruginosa PAO1 growth/biofilm, A600, 12 h; higher = more signal
[6] = S. cerevisiae RM11-1a growth modifiers, primary screen, strain RM11-1a, OD600, basal, 24 h (AID 1177); details: OD600, 24 h, higher = more signal, called active from +8 up or from −8 down;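 further: cultures grown under basal conditions with no added stressor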
[7] = E. coli acrAB mutant growth effects, primary screen, E. coli filamentation inducers, strain DRC39, OD650, 24 h (AID 1178); details: higher = more signal, called active from +8 up or from −8 down;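 further: growth measured as culture turbidity by optical density at 650 nm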
[8] = E. coli acrAB mutant growth effects, primary screen, E. coli filamentation inducers, strain DRC39, OD650, 48 h (AID 1179);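 further: screen aims at cell division blockers that make cells filament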; details: E. coli DRC39 delta-acrAB growth, higher = more signal, called active from +8 up or from −8 down
[9] = RPMI8226 myeloma cell viability, profiling panel, resazurin fluorescence, basal, 24 h, PK04 Diversity Set (AID 1180); details: higher = more signal;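 further: RPMI8826 multiple myeloma cell line at 5000 cells per well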
[10] = target: E3 ubiquitin-protein ligase XIAP (Homo sapiens) (UniProt P98170); assay: XIAP binders, primary screen, biophysical, small-molecule microarray, fluorescence 635 nm (AID 1181); details: small-molecule microarray binding, higher = more signal;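 further: score merges 667 nm emission and signal to noise over triplicate slides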
Sequence of E3 ubiquitin-protein ligase XIAP (Homo sapiens) (P98170 whole entry, looked up): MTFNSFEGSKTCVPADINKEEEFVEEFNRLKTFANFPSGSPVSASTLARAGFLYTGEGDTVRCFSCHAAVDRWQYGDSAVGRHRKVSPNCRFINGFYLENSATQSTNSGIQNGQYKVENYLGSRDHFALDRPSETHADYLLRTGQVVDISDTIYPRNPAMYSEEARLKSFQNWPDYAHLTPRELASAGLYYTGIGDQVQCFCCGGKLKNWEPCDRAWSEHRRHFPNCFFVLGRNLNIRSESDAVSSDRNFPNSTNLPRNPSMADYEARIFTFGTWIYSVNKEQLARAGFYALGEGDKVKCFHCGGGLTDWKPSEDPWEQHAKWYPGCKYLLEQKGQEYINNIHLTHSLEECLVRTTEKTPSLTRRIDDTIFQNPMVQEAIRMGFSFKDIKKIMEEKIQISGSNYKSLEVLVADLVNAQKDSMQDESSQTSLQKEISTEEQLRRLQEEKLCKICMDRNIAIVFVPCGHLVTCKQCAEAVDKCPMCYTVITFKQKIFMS

[11] = test system: XIP peptide (Xip251-270) binding; assay: small-molecule binders of XIP peptide, primary screen, biochemical, small-molecule microarray, fluorescence 635/667 nm, 0.1 µg/mL protein (AID 1182); details: fluorescent protein binding, 635 nm, higher = more signal, called active from +8 up or from −8 down
[12] = test system: XIP peptide (Xip251-270); assay: small-molecule binders of XIP peptide, primary screen, biochemical, small-molecule microarray, fluorescence 635/667 nm, 0.5 µg/mL protein (AID 1183); details: small-molecule microarray binding, fluorescence 635 nm; higher = more signal
[13] = Plasmodium falciparum growth inhibition, primary screen, strain 3D7, DAPI fluorescence, 100 nL (AID 1184);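 further: parasites grown inside human red blood cells in medium with human serum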; details: P. falciparum 3D7 growth, 3 d, higher = more signal
[14] = target: Homeobox protein Hox-A13 (Mus musculus) (UniProt Q62424); assay: inhibitors of HoxA13-DNA binding, primary screen, biochemical, fluorescence polarization, labeled oligonucleotide (AID 1185); details: 15 min, higher = more signal, called active from +8 up or from −8 down
Sequence of Homeobox protein Hox-A13 (Mus musculus) (Q62424 whole entry, looked up): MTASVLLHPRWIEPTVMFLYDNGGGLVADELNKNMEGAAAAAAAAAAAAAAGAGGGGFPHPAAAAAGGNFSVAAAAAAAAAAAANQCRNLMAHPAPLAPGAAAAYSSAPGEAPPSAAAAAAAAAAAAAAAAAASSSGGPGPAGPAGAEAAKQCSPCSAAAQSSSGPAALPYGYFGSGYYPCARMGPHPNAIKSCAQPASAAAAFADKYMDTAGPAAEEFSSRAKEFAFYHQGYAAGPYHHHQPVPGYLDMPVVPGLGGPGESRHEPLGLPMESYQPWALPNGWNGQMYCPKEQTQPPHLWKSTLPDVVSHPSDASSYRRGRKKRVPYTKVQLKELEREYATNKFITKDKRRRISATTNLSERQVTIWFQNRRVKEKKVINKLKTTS

[15] = inhibitors of hydroxyurea-induced Chk1 phosphorylation, primary screen, imaging, HeLa, phospho-Chk1 antibody, percent positive cells (AID 1186); details: hydroxyurea-induced phospho-Chk1 immunofluorescence imaging, higher = more signal
[16] = inhibitors of hydroxyurea-induced Chk1 phosphorylation, primary screen, imaging, HeLa, phospho-Chk1 nuclear intensity (AID 1187); details: hydroxyurea-induced phospho-Chk1 immunofluorescence imaging, higher = more signal

SMILES	z-score [1]	z-score [2]	z-score [3]	composite z-score [4]	z-score [5]	z-score [6]	z-score [7]	z-score [8]	z-score [9]	composite z-score [10]	composite z-score [11]	composite z-score [12]	z-score [13]	z-score [14]	z-score [15]	z-score [16]
C=C(/C(=C/C[C@H](OC(C)=O)c1ccccc1OCCO)c1cnc2ccccc2c1)C(C)C	-0.558	0.323 (inactive)	-1.09 (inactive)	-5.2 (inactive)	2.19 (inactive)	1 (inactive)	-0.672 (inactive)	-0.622 (inactive)	-0.817	-0.238	0.609 (inactive)	-0.167	-2.76	-5.41 (inactive)	0.284 (inactive)	-0.141 (inactive)
CNS(=O)(=O)c1ccc(C)cc1	0.925	-1.13 (inactive)	0.68 (inactive)	-1.05 (inactive)	0.426 (inactive)	-1.4 (inactive)	0.738 (inactive)	0.774 (inactive)	-0.149	-0.328	0.493 (inactive)	-0.259	0.749	-0.38 (inactive)	-0.41 (inactive)	-0.155 (inactive)
C=CCOC(=O)[C@H]1[C@@H]2C(=O)O[C@@H](c3ccccc3)[C@@H](c3ccccc3)N2[C@@H](c2ccc(OCCOC(=O)[C@H]3C[C@H]4C(=O)N[C@@H](CCCCNC(C)=O)C(=O)N4[C@H]3c3cccc(OCCO)c3)cc2)[C@]12C(=O)Nc1ccccc12	0.514	0.922 (inactive)	0.618 (inactive)	0.592 (inactive)	3.14 (inactive)	1.29 (inactive)	0.561 (inactive)	-0.581 (inactive)	0.491	-0.0338	0.899 (inactive)	0.528	-1.69	-1.77 (inactive)	-0.843 (inactive)	-0.373 (inactive)
COCCOC(=O)N1C(=O)[C@@]2(c3ccccc31)[C@H](C(=O)N1CCc3cc(OC)c(OC)cc3C1)[C@H]1C(=O)O[C@H](c3ccccc3)[C@H](c3ccccc3)N1[C@@H]2c1ccc(OCCO)cc1	-0.484	1.26 (inactive)	-0.13 (inactive)	-0.76 (inactive)	2.41 (inactive)	2.61 (inactive)	-0.259 (inactive)	0.144 (inactive)	0.549	-0.0405	2.52 (inactive)	0.8	-2.33	1.9 (inactive)	0.111 (inactive)	0.55 (inactive)
CC(=O)NCCCC[C@@H]1NC(=O)[C@H]2C[C@@H](C(=O)NCCCCCCNC(=O)CS)[C@@H](c3ccc(O)cc3)N2C1=O	-0.294	0.429 (inactive)	-0.523 (inactive)	0.761 (inactive)	1.08 (inactive)	0.518 (inactive)	-0.622 (inactive)	-1.35 (inactive)	-0.803	0.125	0.957 (inactive)	0.818	-1.26	-4.69 (inactive)	0.307 (inactive)	0.663 (inactive)
CN(C)C(=O)[C@]1(Cc2ccccc2N=[N+]=[N-])N=C(c2ccc(OCCCO)cc2)O[C@@H]1c1ccccc1N=[N+]=[N-]	-1.08	-1.57 (inactive)	-2.65 (inactive)	-0.828 (inactive)	0.438 (inactive)	0.667 (inactive)	1.01 (inactive)	2.07 (inactive)	-3.87	-0.178	1.31 (inactive)	0.799	-2.22	-3.63 (inactive)	-1.13 (inactive)	-1.55 (inactive)
CC(C)C(O)C1C=CC2C(=O)N(c3ccccc3)C(=O)C2N1Nc1ccc([N+](=O)[O-])cc1 (stereo not drawn)	-0.283	-0.539 (inactive)	-0.413 (inactive)	-0.0755 (inactive)	0.312 (inactive)	-0.0749 (inactive)	-0.912 (inactive)	-0.347 (inactive)	-0.601	0.302	-0.354 (inactive)	-0.266	0.935	-3.78 (inactive)	0.659 (inactive)	-0.404 (inactive)
COc1cc(Br)cc(C(O)C2C=CC3C(=O)N(C)C(=O)C3N2N2CCCCC2)c1OC (stereo not drawn)	-1.17	-1.43 (inactive)	-1.17 (inactive)	-0.282 (inactive)	0.406 (inactive)	1.25 (inactive)	-0.596 (inactive)	-0.683 (inactive)	-1.07	0.0123	-0.0992 (inactive)	0.823	-0.11	-2.65 (inactive)	0.293 (inactive)	0.0293 (inactive)
Cc1ccc(S[C@]2(C(=O)NCCCN(C)C)CC(=O)N(Cc3cc(C(F)(F)F)cc(C(F)(F)F)c3)[C@@H]2c2ccc(CO)cc2)cc1	-0.144	-1.33 (inactive)	-0.522 (inactive)	-0.132 (inactive)	0.621 (inactive)	-0.607 (inactive)	0.0957 (inactive)	-0.339 (inactive)	-0.402	0.164	-0.497 (inactive)	-0.583	0.798	-2.68 (inactive)	0.112 (inactive)	-0.331 (inactive)
O=C(c1ccccc1)N1C(=O)[C@@]2(Cc3ccccc31)N=C(c1ccc(OCCCO)cc1)O[C@H]2c1ccccc1	-1.01	-0.123 (inactive)	-2.94 (inactive)	-0.138 (inactive)	0.702 (inactive)	0.655 (inactive)	-0.399 (inactive)	-0.239 (inactive)	-3.43	0.327	1.68 (inactive)	0.841	-2.09	-5.9 (inactive)	0.0794 (inactive)	0.255 (inactive)
COC(=O)[C@@]1(Cc2ccc(F)cc2)[C@H]2c3cc(C(=O)N(C)C)n(Cc4ccc(Cl)c(C(F)(F)F)c4)c3C[C@H]2CN1C(=O)c1ccccc1	-0.81	0.359 (inactive)	-2.72 (inactive)	0.117 (inactive)	1.09 (inactive)	-0.285 (inactive)	-1.2 (inactive)	-0.531 (inactive)	-3.26	0.929	-0.512 (inactive)	0.503	-1.6	-2.75 (inactive)	1.09 (inactive)	0.528 (inactive)
COCCOC(=O)N1C(=O)[C@@]2(c3cc(C#Cc4ccc(OC)cc4)ccc31)[C@H](c1ccc(OCCO)cc1)N1[C@H](c3ccccc3)[C@H](c3ccccc3)OC(=O)[C@H]1[C@@H]2C(=O)N1CCN(c2ncccn2)CC1	-0.107	3.4 (inactive)	0.202 (inactive)	-1.76 (inactive)	1.9 (inactive)	3.43 (inactive)	0.129 (inactive)	-0.312 (inactive)	0.55	0.0623	0.0039 (inactive)	0.695	-1.84	0.99 (inactive)	0.13 (inactive)	0.436 (inactive)
CC(=O)NCCCC[C@@H]1NC(=O)[C@@H]2C[C@H](C(=O)NCCCCCNC(=O)CS)[C@H](c3cccc(OCCO)c3)N2C1=O	0.77	-0.719 (inactive)	1.37 (inactive)	-29.3 (active)	0.879 (inactive)	-0.86 (inactive)	0.295 (inactive)	-0.171 (inactive)	0.739	-0.13	1.84 (inactive)	0.471	0.246	-3.21 (inactive)	-0.224 (inactive)	-0.27 (inactive)
CCC(CC)C(O)C1C=CC2C(=O)NC(=O)C2N1Nc1ccccn1 (stereo not drawn)	-1.34	0.341 (inactive)	-1.76 (inactive)	-0.629 (inactive)	0.503 (inactive)	0.469 (inactive)	-0.485 (inactive)	0.333 (inactive)	-1.11	0.162	-0.471 (inactive)	0.579	-0.3	-0.375 (inactive)	0.933 (inactive)	0.481 (inactive)
C[C@H]1C2[C@H](Cc3ccccc3)NC(=O)[C@]23C(=O)N[C@H](Cc2ccccc2)C(=O)N2CCC[C@H]2C(=O)NC/C=C\C/C=C/C3[C@@H]2O[C@]12C (stereo partly drawn)	0.696	-1.96 (inactive)	1.22 (inactive)	-1.51 (inactive)	1.01 (inactive)	-0.835 (inactive)	1.11 (inactive)	-0.0988 (inactive)	1.19	0.091	0.297 (inactive)	0.192	-0.227	-6.27 (inactive)	-0.291 (inactive)	-0.104 (inactive)
Cc1ccc(S[C@]2(C(=O)NCCCN(C)C)CC(=O)N(Cc3cc(C(F)(F)F)cc(C(F)(F)F)c3)[C@@H]2c2ccc(CO)cc2I)cc1	-0.274	-4.35 (inactive)	-3.04 (inactive)	-0.0868 (inactive)	0.323 (inactive)	-0.514 (inactive)	0.392 (inactive)	0.786 (inactive)	-2.62	-0.0795	-0.773 (inactive)	-0.878	0.227	-3.31 (inactive)	0.522 (inactive)	0.201 (inactive)
COc1ccc(CCNC(=O)[C@@H]2c3ccccc3C(=O)N(Cc3ccccc3Cl)[C@H]2c2ccc(CO)cc2)cc1	0.891	-0.541 (inactive)	0.258 (inactive)	0.0856 (inactive)	0.416 (inactive)	0.394 (inactive)	-0.258 (inactive)	-0.457 (inactive)	0.883	-0.102	0.187 (inactive)	0.431	0.263	-3.28 (inactive)	0.139 (inactive)	0.595 (inactive)
CC#CC(=O)Oc1ccccc1C=CC(=O)OCC	1.86	-10.4 (active)	0.302 (inactive)	-0.155 (inactive)	1.21 (inactive)	-1.34 (inactive)	0.23 (inactive)	0.51 (inactive)	0.485	-0.162	0.0524 (inactive)	0.106	-0.418	-2.38 (inactive)	0.367 (inactive)	0.195 (inactive)
